The source of these data is PubChem BioAssay AID720579 (National Center for Advancing Translational Sciences (NCATS), 2013).

About 1,900 (0.61%) of roughly 310,000 compounds were called active. Inconclusive results (about 8%) are left out. What follows is part of a selection rich in actives, with near analogues and random picks from the rest. A number with no mark means an inactive call. Calls come from the whole dose curve; tested in A549 cells.
% is set by controls: 0 for no effect and ±100 for the full control effect; potency is the fitted concentration of half-maximal effect.

The nature of the test: qHTS for Stage-Specific Inhibitors of Vaccinia Orthopoxvirus: mCherry Reporter Primary qHTS. Note: nearly all actives have a fitted effect of over 35% in size. Particulars: Vaccinia virus mCherry reporter infection, fluorescence; series mostly up to 36.5 µM; activity change, negative = inhibition: at the top concentration.
Turning to `Oc1ccccc1-c1cc(-c2ccc(Cl)cc2)n[nH]1`, the Potency is 8.91 µM (active).
Turning to `Fc1ccc(/C=N/Nc2nc(-c3cccnc3)nc3ccccc23)cc1`, the outcome was “inactive [at 7.34 µM]”.
Regarding `Cc1cc(C)nc(N/N=C/c2c(C)oc3ccccc23)n1`, the outcome was inactive.
With `C/C(=N\NC(=O)c1ccoc1C)c1ccccc1O`, the Potency was 1.12 µM (active).
Consider `CCCN(CCC)S(=O)(=O)c1cc2c(cc1Br)CCN2C(=O)CC`, for which the “activity change, negative = inhibition” value is -19.1%.
In the case of `O=C1N=C(N2CCCC2)S/C1=C\c1cccc(Br)c1`, the “activity change, negative = inhibition” value is -2.62%.
As for `COc1cccc(-c2cc(NC(C)=O)c3ncc(-c4cccc(C(C)=O)c4)n3c2)c1`, the “activity change, negative = inhibition” value was 4.33%.
With `CC(=O)N1CCc2c(sc(NC(=O)CCS(=O)(=O)c3ccccc3)c2C#N)C1`, the Potency is 12.6 µM (active).
Take `Cc1ccc(-n2c(SCC(=O)N3c4ccccc4Sc4ccccc43)nnc2-c2ccncc2)cc1`: the “activity change, negative = inhibition” value is -4.9%.
`CC(C)(C)S(=O)N1Cc2cc(C(=O)NCCCN3CCOCC3)nc(-c3cccc(-c4cc5ccccc5o4)c3)c2[C@H]1CCO` (stereo not given in full): the compound was classed as inactive.
As for `CN1CCc2nc(SC(C(=O)O)c3ccccc3)c(C#N)c(-c3cccs3)c2C1` (stereo not given), the compound was classed as inactive.
As for `COc1cccc(-c2nc(Nc3ccncc3)c3ccccc3n2)c1`, the “activity change, negative = inhibition” value is 11.8%.
Still for that read-out and setting: the figure for `CC(C)C[C@@H](COCc1ccc(Cl)cc1)N1CCN(C(=O)c2ccc(Cl)cc2Cl)CCC1=O` is 1.65%.
Take `Cc1cc(C)nc(N/N=C/c2ccncc2)n1`: the compound was classed as inactive.
As for `CCOC(=O)[C@]12CCC=C1N(CCC1=CCCCC1)C(=O)[C@H](CC(=O)NCc1ccc(C)o1)C2`, the “activity change, negative = inhibition” value is -14.5%.
In the case of `CCN(CC)S(=O)(=O)c1cc(C(=O)Nc2cc(S(=O)(=O)N3CCOCC3)ccc2N2CCCC2)ccc1F`, the “activity change, negative = inhibition” value is -3.76%.
Consider `CCCCOc1ccc(C(=O)NO)cc1`, for which the compound was classed as inactive.
As for `C(=Nc1ccc(/C=C/c2ccnc3ccccc23)cc1)c1cc2c3c(c1)CCCN3CCC2`, the “activity change, negative = inhibition” value was 12%.
As for `CC(O)(c1cccc(F)c1)c1nc(-c2ccc3c(c2)OCO3)cs1` (stereo not given), the “activity change, negative = inhibition” value was 6.58%.
For the compound `Cc1ccc(C(O)c2ncc(-c3ccccc3F)[nH]2)cc1F` (stereo not given), the “activity change, negative = inhibition” value is 5.43%.
Consider `COc1ccc(/C=C/c2ccccn2)cc1OC`, for which the “activity change, negative = inhibition” value is 21.9%.
For `CCN1CCCC1CNC(=O)c1ccc2c(c1)NC(=O)/C(=C\c1ccccc1F)S2` (stereo not given), the “activity change, negative = inhibition” value was -6.17%.
Take `CN(C)S(=O)(=O)c1cccc(NC(=O)COC(=O)/C=C/c2cccs2)c1`: the “activity change, negative = inhibition” value was -12.8%.
Turning to `COc1ccc(C(O)c2nc(-c3ccc4c(c3)OCO4)cs2)cc1` (stereo not given), the “activity change, negative = inhibition” value was 23%.
For the compound `C=CC[C@@H](CC(=O)N[C@@H](CO)Cc1ccccc1)C(=O)N[C@H](COC(=O)[C@H](CC=C)CC(=O)OC(C)(C)C)Cc1ccccc1`, the “activity change, negative = inhibition” value is -14.1%.
As for `O=C(C(=O)N1CCC(c2ccccc2)CC1)c1ccccc1`, the compound was called inactive.
With `COc1ccccc1/C=N\Nc1cc(C)nc(-n2nc(C)cc2C)n1`, the Potency is 5.62 µM (active).
As for `CCCNC(=O)C1(C)CCN(Cc2ccc(Cl)c(Cl)c2)C1` (stereo not given), the “activity change, negative = inhibition” value is 10.3%.
As for `C=CC[C@@H](Cc1ccc(F)cc1)C(=O)OC[C@H]1CCCN1C(=O)[C@H](CC=C)CC(=O)N(CCO)Cc1ccccc1`, the result was inactive.
Regarding `C/C(=N\NC(=O)Cc1ccc(Br)cc1)c1cccnc1`, the outcome was inactive.
With `C#CCNc1ccc(C(=O)OCC)cc1`, the result was inactive.
Consider `Cc1ccc(C)c(S(=O)(=O)n2nc(C)c(S(=O)(=O)N3CCC(C)CC3)c2C)c1`, for which the “activity change, negative = inhibition” value is 7.85%.
As for `Oc1ccc(/C=N/Nc2ccc(C(F)(F)F)cn2)cc1O`, the Potency was 10 µM (active).
For `O=C(c1cnn2c1NC(=C1CC1)C=C2C(F)F)N1CCc2ccccc2C1`, the “activity change, negative = inhibition” value is -18.9%.
For `COc1cc(Cl)c(C)cc1Nc1nnc(-n2nc(C)cc2C)c2ccccc12`, the “activity change, negative = inhibition” value is -2.28%.
For the compound `CCOc1ccc(/C=N/NC(N)=S)cc1`, the Potency is 1 µM (active).
As for `COC1CC(OC2CC[C@@]3(C=O)C4CC[C@]5(C)C(C6=CC(=O)OC6)CC[C@@]5(O)C4CC[C@]3(O)C2)OC(C)C1O` (stereo not given in full), the Potency was 2.51 µM (active).
For `COc1ccc(-c2cc(C(=O)N/N=C/c3cccnc3)c3ccccc3n2)c(OC)c1`, the “activity change, negative = inhibition” value is -10.7%.
Turning to `Cc1ccc(-c2ccnc(-n3ncc(C(=O)N(C)Cc4cccc5ncccc45)c3C3CC3)n2)o1`, the “activity change, negative = inhibition” value is -4.61%.
`CCc1cc2c(N3CCN(c4nnc(CC)s4)CC3)ncnc2s1`: the Potency was 12.6 µM (active).
Take `CC1(C(=O)O)CCCN(C(=O)/C=C/c2ccccc2)C1` (stereo not given): the “activity change, negative = inhibition” value is 6.42%.
In the case of `c1ccc2sc(NN=C3CCCC3)nc2c1`, the “activity change, negative = inhibition” value was -13.5%.
`CC(=O)Nc1ccc(C=Cc2ccc([N+](=O)[O-])cc2)cc1`: the “activity change, negative = inhibition” value was -1.71%.
On the same count and under the same terms, the figure for `C(=Nc1ccc(/C=C/c2ccnc3ccccc23)cc1)Nc1ccc(/C=C/c2ccnc3ccccc23)cc1` is -8.7%.
On to `CN(C(=N)N)c1ccc(/C=C2\C=Cc3ccccc32)cc1`, for which the “activity change, negative = inhibition” value was -25.5%.
Same read-out and setting: the figure for `CCN(C(=O)Nc1cccc2ccccc12)c1ccccc1` is -9.5%.
Take `Cc1ccccc1-n1c(SCC(=O)NCc2cccs2)nnc1-c1ccncc1`: the “activity change, negative = inhibition” value is -3.57%.
`CC(C)Oc1c(Br)cc(Br)cc1/C=N/NC(N)=S`: the Potency is 3.98 µM (active).
Take `CC(C)(C)C1CCC(=O)N2CCC[C@]2(c2ccccc2)C1` (stereo not given in full): the “activity change, negative = inhibition” value is 32.4%.
Consider `Cc1ccccc1S(=O)(=O)N1[C@@H](c2cccc(Cl)c2)C(C(=O)OC(C)(C)C)=CC[C@H]1c1ccc(Cl)cc1`, for which the “activity change, negative = inhibition” value was 0.209%.
